Assay outcomes: PubChem, National Center for Advancing Translational Sciences (NCATS)
The list is not random: actives were taken first. Their share in the collection is about 2.7%.
RXFP1 agonist = agonists of human relaxin receptor RXFP1; Q9HBX9; HEK293T-RXFP1 cAMP TR-FRET, 30 min; response scale: percent of porcine relaxin response, buffer zero; Potency, µM (series often up to 57.5 µM), usual class: activators; 0.3% of 370,000 active; further: nearly all actives have a fitted effect of over 60% in size
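cAMP rise read by TR-FRET after 30 min, 37C compound exposure (up to 58 uM) in RXFP1-transfected HEK293 cells with Ro 20174 present. EC50 from Hill-equation fits, with 29 nM porcine relaxin as 100% and buffer as basal.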
ClpP mod = qHTS Assay for Activators of ClpP; purified B. subtilis ClpP, FRET peptide cleavage, 20 min; Potency, µM (titrated, usually from 57.5 µM); 1.9% of 340,000 active; active means well fitted falling curve with a large enough effect; inconclusive means small, poorly fitted or top-dose-only effect; inactive means no such curve, though single readings can be large or run the other way; further: the source files actives as falling curves though it sought activators and does not explain the sign; nearly all actives have a fitted effect of over 65% in size
Target sequence (P80244 whole entry, looked up): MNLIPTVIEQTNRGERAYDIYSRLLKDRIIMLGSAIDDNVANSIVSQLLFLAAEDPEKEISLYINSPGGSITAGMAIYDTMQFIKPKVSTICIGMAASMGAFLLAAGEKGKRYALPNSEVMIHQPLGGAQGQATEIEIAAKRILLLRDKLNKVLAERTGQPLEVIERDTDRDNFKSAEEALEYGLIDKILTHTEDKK
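FRET quenching reversal measured ClpP activation: 10 microg/mL B. subtilis ClpP at pH 8 with the FRET-FV decapeptide, read at 430 nm after 320 nm excitation. The 20-min minus 0-min signal was scaled between DMSO/no-enzyme wells and ADEP (5.8 microM final).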
RXFP1 antag = antagonists of human relaxin receptor RXFP1; 0.59% of 350,000 active; HEK293-RXFP1, relaxin-stimulated cAMP HTRF, 30 min; hits give low values; activity change, negative = inhibition, % at 57.5 µM;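 active means activity change of -60% or lower, but not beyond a set lower limit; inconclusive means change between -60% and -40%, or beyond the set limit; inactive means change above -40%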
gsp antagonist = antagonizes gsp, the McCune-Albright syndrome mutation; 0.4% of 340,000 active; AID 624288; Potency, µM (doses to about 76.9 µM), usual class: inhibitors; gsp-mutant cells, cAMP HTRF, 30 min; calls by dose curve; cell line not stated here;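 further: intracellular cAMP measured with PDE inhibitor Ro 20-1724 present during compound exposure; nearly all actives have a fitted effect of over 65% in size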
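G418-selected cells were plated in DMEM/10% FBS for 16-24 h at 37C, then treated with compounds plus the PDE inhibitor […] (300 uM solution added) for 30 min at 37C. Intracellular cAMP was measured by HTRF after 30 min lysis at room temperature.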
gsp agonist = gsp mutant agonism; gsp mutant cells, cAMP HTRF, 30 min; 0.13% of 340,000 active; Potency, µM (highest dose often 76.9 µM), actives largely listed as activators; active means well fitted activation curve with a large enough effect; inconclusive means small, poorly fitted or top-dose-only effect, or another doubt; inactive means no such curve, though single readings can be large or run the other way; cell line not stated here;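 further: phosphodiesterase inhibitor Ro 20-1724 added with compounds to block cAMP breakdown; nearly all actives have a fitted effect of over 60% in size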
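Cells stably selected in G418 were plated at 2000/well, grown 16-24 hr, then given compounds in DMSO with the PDE inhibitor […] (300 uM solution added) for 30 min at 37C; cAMP was read by HTRF.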
Akt phos inh = blocks phosphorylation of Akt; Neuro2A IGF-stimulated pAkt S473 HTRF, 20 min; hits give low values; activity change, % for hits at 50 µM; 0.32% of 360,000 active; AID 651550; in the data active means activity change below about -80%; inconclusive means mostly about -51% to -80%
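Single-point screen (50 µM final compound) in Neuro2A cells stimulated 20 min with 6 nM IGF at 37 deg C. After lysis, Ser473-phosphorylated Akt read by HTRF (ex 330 nm, em 615/665 nm) as the 665/615 ratio.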
ClpP validation = inhibits B. subtilis ClpP protease, hit validation. shares compounds with ClpP mod. purified B. subtilis ClpP, FRET-FV substrate cleavage, 20 min. Potency, µM (titrated, usually from 57.5 µM), actives largely listed as inhibitors. 40% of 470 active. AID 743245; further: nearly all actives have a fitted effect of over 70% in size
Hits are given with their value; - = inactive; ? = inconclusive; . = not tested or not shown; ! = not confirmed by another sample; [ ] = remark or other dose. Unless noted, the call rests on the fitted dose curve; in most records, active means well fitted curve in the direction sought with a large enough effect; inconclusive means small, poorly fitted or top-dose-only effect, or another doubt; inactive means no such curve, though single readings can be large; an effect the other way counts as inactive or inconclusive.

SMILES | RXFP1 agonist | ClpP mod | RXFP1 antag | gsp antagonist | gsp agonist | Akt phos inh | others
C=CCN1CC[C@]23CCCC[C@H]2[C@H]1Cc1ccc(O)cc13 | . | . | - | . | . | .
CCCCC/C(=N/O)c1c(C)[nH]c2ccccc12 | - | . | ? | - | - | -
CCOC(C(=O)OCCN(C)C)(c1ccccc1)c1ccccc1 | . | . | - | . | . | .
O=C1NC(=O)N(Cc2ccco2)C(=O)/C1=C/c1ccc(-c2cccc([N+](=O)[O-])c2)o1 | - | - | -67 | - | - | -
CCN1C(=O)C(=C/C=C/c2ccco2)C(=O)N(CC)C1=S | - | . | - | - | - | -
S=C1CN=C(c2ccccc2)c2cc(Cl)ccc2N1 | - | - | -111 | - | - | -
Nc1c(C(=O)NCc2ccco2)c2nc3ccccc3nc2n1CCN1CCOCC1 | - | 10µM | - | - | - | - | ClpP validation=22µM
Nc1c(C(=O)OC2CCCCC2)c2nc3ccccc3nc2n1CC1CCCO1 (configuration not stated) | - | - | -62 | ? | - | - | ClpP validation=?
COc1ccc(C2=NCC(=S)Nc3ccc(Cl)cc32)cc1OC | . | . | - | - | - | -
C=CCN1C(=O)/C(=C/c2ccc(N3CCOCC3)o2)C(=O)NC1=S | - | - | - | - | - | -
CCCCCn1c(N)c(C(=O)NCCN2CCOCC2)c2nc3ccccc3nc21 | - | 8.9µM | - | - | - | - | ClpP validation=24µM
COc1ccc(CCNC(=O)c2c(N)n(CCN3CCOCC3)c3nc4ccccc4nc23)cc1OC | - | - | - | - | - | -
Nc1ccccc1C(=O)OCC(=O)Nc1ccc(Br)cc1F | - | 28µM | - | - | - | -
OC(COCc1ccc(Cl)cc1)CN1CC=C(c2ccccc2)CC1 (configuration not stated) | - | - | -61! | - | - | -
CC(=O)C1=NOC(CNc2ncc(C(F)(F)F)cc2Cl)C1 (configuration not stated) | - | . | - | - | - | -
CCCCCSc1cc(OC)c(CCNC)cc1OC | - | - | - | - | - | -
CC[C@H]1CN2CCc3cc(OC)c(OC)cc3C2C[C@@H]1C[C@H]1NCCc2cc(OC)c(OC)cc21 (some centres not stated) | - | - | . | 11µM | . | -
CCc1ccc(NC(=O)c2ccc3oc(=O)n(Cc4ccccc4)c3c2)cc1 | - | ? | . | . | . | .
Fc1cc(Br)ccc1CBr | . | . | - | . | . | .
Cc1ccc2c(c1)cc(C(=O)Nc1ccccc1C)n2C | - | - | - | . | . | . | ClpP validation=?
Cc1cccc(OCCn2cccc2/C=C2/C(=O)NC(=O)N(Cc3ccco3)C2=O)c1 | - | . | -68 | ? | - | -
O=C(Nc1ccc(N2CCOCC2)cc1)C1CCN(S(=O)(=O)c2cccc(C(F)(F)F)c2)CC1 | . | - | - | . | - | -
Cc1cc(NC(=O)CSc2nc3c([nH]c4ccccc43)c(=O)n2-c2ccc(Cl)cc2)no1 | - | - | . | . | . | . | ClpP validation=-
CC(=O)Nc1ccc(S(=O)(=O)N(C)CCOCc2ccccc2)cc1 | - | 22µM | - | - | - | -
ClCCN1CCCC1 | . | . | - | . | . | .
SMILES | RXFP1 agonist | ClpP mod | RXFP1 antag | gsp antagonist | gsp agonist | Akt phos inh | others
CCOc1ccc(-c2cc(C)[n+](CCO)c(-c3ccc(OCC)cc3)c2)cc1 | - | - | - | - | - | -
O=C1NC(=O)N(Cc2ccccc2)C(=O)/C1=C/C=C/c1ccco1 | - | - | ? | 50µM | - | -
CC(C)(C)NCC1(CO)SC(N)=NC1=O (configuration not stated) | - | - | - | - | - | -
O=[N+]([O-])c1ccc(-c2ccc(C=Nc3cccc4ccccc34)o2)cc1 | - | 18µM | - | - | - | -
CC(C)N1C(=O)/C(=C/C=C/c2ccco2)C(=O)N(Cc2ccco2)C1=O | - | - | -77 | ? | - | -
FC(F)(F)c1ccccc1CNCCc1c[nH]c2ccccc12 | - | - | -101 | - | - | -
CC(=O)Nc1ccc(OC(=O)N(C)c2ccccc2)cc1 | - | - | - | - | - | -
